Laboratory results as given in publication PMC5540273 (PLoS ONE, 2017).

Columns and labels:
Conditions in all cases: concentration: 1 μM, replicates: in singlicate; n = 1
SGK3 = test system: SGK3
SGK = test system: SGK
SIK2 = test system: SIK2
SIK = test system: SIK
SLK = test system: SLK
SNARK = test system: T1, SNARK
T1 construct: gene NUAK2

SNRK = test system: SNRK
SRC = test system: SRC
SRMS = test system: SRMS
SRPK1 = test system: SRPK1
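Note: KINOMEscan kinase panel screen.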

Row | SMILES | %Inh (SGK3) [%] | %Inh (SGK) [%] | %Inh (SIK2) [%] | %Inh (SIK) [%] | %Inh (SLK) [%] | %Inh (SNARK) [%] | %Inh (SNRK) [%] | %Inh (SRC) [%] | %Inh (SRMS) [%] | %Inh (SRPK1) [%]
1 | Cc1ccc(-c2nc(Nc3ccncc3)c3ccccc3n2)s1 [GSK189015] | 47 | 5 | 16 | 0 | 9 | 74 | 3 | 13 | 3 | 38
2 | CNc1nc(-c2ccc3c(N)n[nH]c3c2)cc(N2C[C@@H](C(=O)NC3CCCCC3)OC[C@H]2C)n1 [GSK2375584] | 20 | 0 | 0 | 0 | 24 | 30 | 2 | 0 | 0 | 4
3 | CC(C)c1ccc(O)cc1Nc1ccnc2ccc(C(F)(F)F)cc12 [GW482059] | 4 | 7 | 0 | 0 | 9 | 3 | 0 | 14 | 0 | 35
4 | Nc1ncnc2occ(-c3ccc4c(c3)CCN4C(=O)Cc3cc(F)ccc3F)c12 [GSK2645446] | 1 | 0 | 0 | 0 | 5 | 7 | 0 | 0 | 0 | 16
5 | COC(=O)c1cccc(NC(=O)NC2CCN(c3ccnc(Nc4ccc(F)cc4)n3)C2)c1 (stereo not shown) [GSK1379725] | 0 | 0 | 0 | 2 | 0 | 0 | 0 | 0 | 0 | 23
6 | CNCc1ccc2nc(NC(=O)c3ccc(C(C)(C)C)cc3)cn2c1 | 31 | 2 | 4 | 3 | 0 | 34 | 20 | 3 | 0 | 33
7 | Cn1cncc1C(=O)NC1CCN(c2ccnc(Nc3ccc(F)cc3)n2)C1 (stereo not shown) [GSK1379717] | 0 | 14 | 0 | 0 | 0 | 0 | 0 | 0 | 0 | 100
8 | COc1ccc(Nc2nccc(N3CCC(NC(=O)C(C)c4ccc(Cl)cc4)C3)n2)cc1 (stereo not shown) [GSK1379735] | 0 | 10 | 13 | 0 | 33 | 0 | 48 | 0 | 2 | 39
9 | COc1ccc(Nc2nccc(-c3ccc(NC(=O)c4cc5cc(F)ccc5[nH]4)cc3)n2)cc1 [GSK1229496] | 1 | 0 | 0 | 0 | 0 | 0 | 0 | 0 | 7 | 10
10 | O=c1cc(N2CCOCC2)nc2n(Cc3ccccc3F)ccn12 [GSK2297428] | 4 | 0 | 0 | 0 | 28 | 0 | 0 | 0 | 0 | 0
11 | FC(F)(F)c1ccccc1-c1cc(-c2c[nH]nc2-c2ccccn2)ccn1 [GW679396] | 1 | 0 | 0 | 0 | 15 | 0 | 0 | 0 | 0 | 3
12 | CSc1ccc(-c2nc3n(c2-c2ccncc2)CCC3)cc1 [SKF-105561] | 6 | 0 | 0 | 0 | 7 | 0 | 18 | 0 | 13 | 2
13 | Cc1c(Cn2c3ccccc3n3c(=O)cc(N4CCOCC4)nc23)cccc1C(F)(F)F [GSK2306394] | 0 | 15 | 0 | 0 | 5 | 0 | 0 | 1 | 0 | 41
14 | COc1ccc(CSc2nnc(-c3ccc4ncsc4c3)o2)cc1C(F)(F)F | 0 | 2 | 0 | 11 | 15 | 0 | 0 | 3 | 0 | 10
15 | COC(=O)c1cccc(NC(=O)NC2CCN(c3ccnc(Nc4ccc(OC)cc4)n3)C2)c1 (stereo not shown) [GSK1379746] | 0 | 9 | 0 | 0 | 7 | 0 | 0 | 0 | 0 | 0
16 | Cc1ccccc1Cn1ccn2c(=O)cc(N3CCOCC3)nc12 [GSK2269905] | 2 | 0 | 0 | 0 | 20 | 0 | 0 | 0 | 0 | 24
17 | CS(=O)(=O)CCNCc1nc(-c2ccc3ncnc(Nc4ccc5c(cnn5Cc5ccccc5)c4)c3c2)cs1.Cl.Cl [GW569716] | 0 | 3 | 0 | 0 | 0 | 0 | 0 | 0 | 0 | 14

Row | SMILES | %Inh (SGK3) [%] | %Inh (SGK) [%] | %Inh (SIK2) [%] | %Inh (SIK) [%] | %Inh (SLK) [%] | %Inh (SNARK) [%] | %Inh (SNRK) [%] | %Inh (SRC) [%] | %Inh (SRMS) [%] | %Inh (SRPK1) [%]
18 | NS(=O)(=O)c1cccc(N/C=C2\C(=O)Nc3ccc(S(=O)(=O)Cc4c(Cl)cccc4Cl)cc32)c1 [GSK398099] | 5 | 0 | 0 | 0 | 15 | 0 | 0 | 0 | 0 | 19
19 | O=C1NC(=O)C(c2ccc(Cl)cc2)=C1Nc1cccc(Cl)c1 [SB-317651] | 0 | 0 | 0 | 0 | 14 | 0 | 0 | 2 | 0 | 0
20 | CCn1c(-c2c(N)noc2C)nc2cnccc21 [SB-737856] | 0 | 0 | 0 | 0 | 4 | 0 | 0 | 0 | 0 | 0
21 | O=C(Nc1n[nH]c2nc(-c3cccs3)c(Br)cc12)C1CCCC1 [SB-743341] | 40 | 0 | 0 | 17 | 38 | 34 | 19 | 7 | 0 | 0
22 | Cc1c(Cn2c(C)c(C)n3c(=O)cc(N4CCOCC4)nc23)cccc1C(F)(F)F [GSK2328680] | 0 | 16 | 0 | 0 | 22 | 0 | 0 | 0 | 0 | 6
23 | O=C(Nc1n[nH]c2nc(-c3ccco3)c(Br)cc12)C1CCN(Cc2ccccc2)C1.O=C(O)[C@H](O)[C@@H](O)C(=O)O (stereo not shown) [SB-742034] | 24 | 18 | 9 | 52 | 8 | 11 | 0 | 0 | 17 | 28
24 | CNC(=O)c1ccc(C)c(-n2c(C)cc(OCc3ccc(F)cc3F)c(Br)c2=O)c1 | 0 | 0 | 0 | 0 | 0 | 0 | 0 | 0 | 0 | 14
25 | Cc1ccc(NC(=O)Nc2ccccc2)cc1-c1ccc(C(=O)Nc2ccncc2)cc1 [GSK1398471] | 10 | 0 | 0 | 6 | 13 | 4 | 0 | 20 | 0 | 33
26 | CC[C@@H]1CO[C@H](C(=O)Nc2ccccc2)CN1c1cc(-c2ccc3c(N)n[nH]c3c2)nc(NC)n1 [GSK2376236] | 9 | 19 | 0 | 0 | 16 | 26 | 5 | 0 | 0 | 32
27 | CS(=O)(=O)Cc1ccc(Nc2nccc(-c3c(-c4cccc(NC(=O)C5CCCCC5)c4)nn4ncccc34)n2)cc1 [GSK350559] | 0 | 46 | 0 | 0 | 53 | 7 | 16 | 30 | 3 | 29
28 | CCn1c(-c2ccccc2)nc2cnccc21 [SB-733416] | 0 | 9 | 5 | 3 | 28 | 0 | 0 | 0 | 0 | 11
29 | COC(=O)C(Cc1ccccc1)NC(=O)NC1CCN(c2ccnc(Nc3ccc(F)cc3)n2)C1 (stereo not shown) [GSK1379714] | 0 | 2 | 0 | 0 | 22 | 0 | 0 | 1 | 5 | 15
30 | Nc1cccc(-c2ccc3c(N)n[nH]c3c2)n1 [GSK2192730] | 34 | 2 | 0 | 0 | 0 | 19 | 0 | 0 | 0 | 33
31 | Fc1ccc(-c2nc[nH]c2-c2ccncc2)cc1 [SB-217360] | 7 | 0 | 0 | 0 | 32 | 0 | 0 | 0 | 34 | 0
32 | COc1ccc(-c2coc3ccc(-c4nnc(C)o4)cc23)cc1 | 0 | 0 | 3 | 0 | 5 | 0 | 0 | 20 | 0 | 9
33 | O=C(Nc1n[nH]c2nc(-c3cccs3)c(Br)cc12)C1CC1 [SB-735297] | 15 | 26 | 0 | 0 | 7 | 10 | 0 | 0 | 5 | 22
34 | COc1ccc(CSc2nnc(-c3ccc4nccn4c3)o2)cc1C(F)(F)F | 61 | 8 | 29 | 13 | 14 | 77 | 5 | 7 | 3 | 20
